Calls of active or inactive are those of the source. The calls were made as follows: active = hit-call score of the fitted dose curve at least 0.9, where 1 is the maximum; inactive = score below 0.9.
Columns and labels:
[1] = CEETOX_H295R_ESTRADIOL: CeeTox H295R High-throughput Steroidogenesis Assay for Estradiol (AID 2283440); details: actives raise or lower the signal;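 also: estradiol secreted into medium quantified by LC-MS/MS after dansyl derivatisation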
Summary of the method: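 H295R, 48 h forskolin (10 uM) prestim → 48 h compound, 0.1% DMSO final. Estradiol in medium: MTBE extraction, dansyl chloride derivatization, LC-MS/MS. Fit bidirectional vs DMSO baseline; MTT viability in same wells.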

[2] = CEETOX_H295R_ESTRONE: CeeTox H295R High-throughput Steroidogenesis Assay for Estrone (AID 2283441); details: actives raise or lower the signal;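 also: estrone secreted into medium measured by LC-MS/MS after dansyl derivatization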
Summary of the method: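 Forskolin-stimulated H295R cells are treated 48 h with chemical, and estrone in the medium is measured by LC-MS/MS. Activity is fitted in both directions relative to DMSO controls, with chemicals diluted until MTT viability reaches at least 70%.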

[3] = CEETOX_H295R_PROG: CeeTox H295R High-throughput Steroidogenesis Assay for Progesterone (PROG) (AID 2283442); details: actives raise or lower the signal
Summary of the method: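 Progesterone read-out: HPLC-MS/MS on MTBE extracts of conditioned medium after 48 h chemical exposure of forskolin-primed (10 uM, 48 h) H295R cells. Gain or loss of signal was fitted relative to DMSO baseline.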

[4] = read-out: Tumor necrosis factor receptor superfamily member 6 (Homo sapiens) (UniProt P25445); experiment: LTEA_HepaRG_FAS: Life Technologies and Expression Analysis (LTEA) Assay for Fas cell surface death receptor (FAS) using HepaRG (AID 2283447); details: mRNA level, 48 h; actives raise or lower the signal
Summary of the method: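 Differentiated human HepaRG cells, pre-cultured 48 h, were exposed in duplicate for 48 h to 8-point half-log concentrations (top 100 uM, 0.5% DMSO) in serum-free induction medium; FAS mRNA measured by qRT-PCR, normalized to ACTB/GAPDH/POLR2A, bidirectional fit versus DMSO.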

[5] = read-out: Fatty acid synthase (Homo sapiens) (UniProt P49327); experiment: LTEA_HepaRG_FASN: Life Technologies and Expression Analysis (LTEA) Assay for Fatty Acid Synthase (FASN) using HepaRG (AID 2283448); details: mRNA level, 48 h; actives raise or lower the signal
Summary of the method: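 HepaRG, 48 h exposure, 8-pt half-log series top 100 uM, 0.5% DMSO vehicle, duplicates. Readout: FASN transcript by Fluidigm qRT-PCR; housekeeping-normalized; bidirectional curve fit vs DMSO baseline.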

[6] = read-out: Cyclin D2 (CCND2), CCND2 (gene 894); experiment: LTEA_HepaRG_CCND2: Life Technologies and Expression Analysis (LTEA) Assay for Cyclin D2 (CCND2) using HepaRG (AID 2283449); details: mRNA level, 48 h; actives raise or lower the signal;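 also: CCND2 transcript measured by TaqMan qRT-PCR and normalised to three housekeeping genes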
Summary of the method: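 In this HepaRG study, an eight-point concentration series (max 100 uM, 0.5% DMSO) is applied for 48 h. CCND2 mRNA change is derived by qRT-PCR normalised to ACTB, GAPDH and POLR2A.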

[7] = read-out: Cyclin Dependent Kinase Inhibitor 1A (CDKN1A), CDKN1A (gene 1026); experiment: LTEA_HepaRG_CDKN1A: Life Technologies and Expression Analysis (LTEA) Assay for Cyclin Dependent Kinase Inhibitor 1A (CDKN1A) using HepaRG (AID 2283450); details: mRNA level, 48 h; actives raise or lower the signal
Summary of the method: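 HepaRG, 48 h dosing, 8-pt half-log series from 100 uM top, 0.5% DMSO vehicle, duplicates. Readout: TaqMan qRT-PCR of CDKN1A transcript, housekeeping-normalized (ACTB, GAPDH, POLR2A). Up/down curve fit relative to DMSO.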

[8] = read-out: Cyclin D1 (CCND1), CCND1 (gene 595); experiment: LTEA_HepaRG_CCND1: Life Technologies and Expression Analysis (LTEA) Assay for Cyclin D1 (CCND1) using HepaRG (AID 2283451); details: mRNA level, 48 h; actives raise or lower the signal;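 as to AC50: TaqMan qRT-PCR transcript level normalised to ACTB GAPDH and POLR2A housekeeping genes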
Summary of the method: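 qRT-PCR (Fluidigm 96.96 array) read-out of transcript level, housekeeping-normalized (ACTB/GAPDH/POLR2A). HepaRG cells, 48 h chemical exposure, 8-point half-log series from 100 uM, 0.5% DMSO vehicle; gain or loss relative to DMSO baseline.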

[9] = read-out: catalase (CAT), CAT (gene 847); experiment: LTEA_HepaRG_CAT: Life Technologies and Expression Analysis (LTEA) Assay for catalase (CAT) using HepaRG (AID 2283452); details: mRNA level, 48 h; actives raise or lower the signal
Summary of the method: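 Differentiated HepaRG cells in serum-free induction medium were dosed 48 h in duplicate, eight half-log concentrations from 100 uM in 0.5% DMSO. Transcript measured by TaqMan qRT-PCR, normalised to ACTB/GAPDH/POLR2A, fitted bidirectionally against DMSO.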

[10] = read-out: flavin-containing dimethylaniline monooxygenases 3 (FMO3), FMO3 (gene 2328); experiment: LTEA_HepaRG_FMO3: Life Technologies and Expression Analysis (LTEA) Assay for flavin-containing dimethylaniline monooxygenases 3 (FMO3) using HepaRG (AID 2283453); details: mRNA level, 48 h; actives raise or lower the signal;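 as to AC50: FMO3 transcript by TaqMan qRT-PCR normalized to ACTB GAPDH and POLR2A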
Summary of the method: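 Eight-point concentration-response in serum-free HepaRG cultures (top 100 uM, 0.5% DMSO, 48 h). Read-out: FMO3 mRNA level normalized to three endogenous control genes, fitted bidirectionally versus vehicle.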

Measured: AC50

Chain of Fatty acid synthase (Homo sapiens) (P49327 whole entry, looked up): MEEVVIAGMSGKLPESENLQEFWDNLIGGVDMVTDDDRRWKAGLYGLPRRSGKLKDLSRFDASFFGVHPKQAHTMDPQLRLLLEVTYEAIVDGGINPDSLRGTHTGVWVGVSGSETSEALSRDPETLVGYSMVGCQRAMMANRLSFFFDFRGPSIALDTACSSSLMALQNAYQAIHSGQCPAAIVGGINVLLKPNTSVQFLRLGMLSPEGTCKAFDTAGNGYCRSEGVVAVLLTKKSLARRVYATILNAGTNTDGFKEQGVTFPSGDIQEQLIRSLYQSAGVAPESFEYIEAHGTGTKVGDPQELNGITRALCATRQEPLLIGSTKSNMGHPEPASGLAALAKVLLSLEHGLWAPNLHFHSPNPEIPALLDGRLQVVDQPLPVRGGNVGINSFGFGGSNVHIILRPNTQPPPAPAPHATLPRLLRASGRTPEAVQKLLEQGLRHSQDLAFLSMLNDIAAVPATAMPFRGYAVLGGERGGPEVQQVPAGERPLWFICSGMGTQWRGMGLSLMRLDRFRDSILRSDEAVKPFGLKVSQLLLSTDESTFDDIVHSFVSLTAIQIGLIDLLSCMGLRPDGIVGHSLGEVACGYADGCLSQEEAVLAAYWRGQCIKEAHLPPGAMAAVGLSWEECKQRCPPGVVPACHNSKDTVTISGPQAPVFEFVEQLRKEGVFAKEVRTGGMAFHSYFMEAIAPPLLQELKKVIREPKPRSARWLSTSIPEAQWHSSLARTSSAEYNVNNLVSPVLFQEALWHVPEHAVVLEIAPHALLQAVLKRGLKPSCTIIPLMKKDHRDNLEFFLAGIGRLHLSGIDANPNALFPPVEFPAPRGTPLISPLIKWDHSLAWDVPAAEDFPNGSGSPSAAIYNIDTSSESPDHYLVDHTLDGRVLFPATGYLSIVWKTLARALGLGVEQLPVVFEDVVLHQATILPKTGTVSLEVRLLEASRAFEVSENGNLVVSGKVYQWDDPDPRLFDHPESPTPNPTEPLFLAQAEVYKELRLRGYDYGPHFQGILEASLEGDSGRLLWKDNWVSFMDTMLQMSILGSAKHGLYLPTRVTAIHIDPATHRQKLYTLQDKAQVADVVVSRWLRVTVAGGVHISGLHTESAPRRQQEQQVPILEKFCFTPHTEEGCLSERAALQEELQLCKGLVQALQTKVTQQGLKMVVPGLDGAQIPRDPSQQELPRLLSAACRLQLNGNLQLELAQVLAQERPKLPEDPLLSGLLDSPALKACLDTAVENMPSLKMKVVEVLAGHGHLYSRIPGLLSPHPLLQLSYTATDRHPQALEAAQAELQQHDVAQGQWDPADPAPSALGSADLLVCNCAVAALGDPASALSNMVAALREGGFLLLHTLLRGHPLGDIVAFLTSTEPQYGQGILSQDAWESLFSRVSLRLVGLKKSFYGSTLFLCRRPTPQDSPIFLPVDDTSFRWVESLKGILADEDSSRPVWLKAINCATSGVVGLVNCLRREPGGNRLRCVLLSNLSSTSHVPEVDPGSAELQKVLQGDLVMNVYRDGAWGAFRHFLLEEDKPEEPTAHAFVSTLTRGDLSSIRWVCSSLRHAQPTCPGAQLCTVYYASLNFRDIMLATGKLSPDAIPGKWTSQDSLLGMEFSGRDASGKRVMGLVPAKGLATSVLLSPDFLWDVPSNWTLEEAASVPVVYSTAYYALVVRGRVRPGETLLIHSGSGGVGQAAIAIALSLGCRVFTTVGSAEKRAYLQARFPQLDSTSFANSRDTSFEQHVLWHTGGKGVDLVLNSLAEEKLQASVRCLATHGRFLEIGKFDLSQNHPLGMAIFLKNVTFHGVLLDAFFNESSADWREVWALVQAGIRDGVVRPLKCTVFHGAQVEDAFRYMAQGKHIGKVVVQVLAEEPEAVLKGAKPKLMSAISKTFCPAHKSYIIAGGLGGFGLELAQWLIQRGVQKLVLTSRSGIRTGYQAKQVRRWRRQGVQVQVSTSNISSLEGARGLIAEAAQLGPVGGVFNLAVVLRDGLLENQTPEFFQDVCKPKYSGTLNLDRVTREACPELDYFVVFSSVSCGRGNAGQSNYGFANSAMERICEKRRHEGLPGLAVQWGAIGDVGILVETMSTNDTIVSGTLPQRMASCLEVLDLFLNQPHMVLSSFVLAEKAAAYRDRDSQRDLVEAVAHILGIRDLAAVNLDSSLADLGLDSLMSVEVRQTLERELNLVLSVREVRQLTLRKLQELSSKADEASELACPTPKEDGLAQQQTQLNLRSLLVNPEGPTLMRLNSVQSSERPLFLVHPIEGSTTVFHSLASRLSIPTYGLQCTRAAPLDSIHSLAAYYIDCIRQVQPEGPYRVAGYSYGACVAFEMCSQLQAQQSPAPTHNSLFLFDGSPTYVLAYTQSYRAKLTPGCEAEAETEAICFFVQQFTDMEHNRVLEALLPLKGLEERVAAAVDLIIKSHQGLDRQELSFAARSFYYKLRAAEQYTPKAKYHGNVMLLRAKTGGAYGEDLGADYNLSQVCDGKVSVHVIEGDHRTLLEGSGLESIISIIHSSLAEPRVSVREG

CCCOc1ccc(S(=O)(=O)N2CCN(CC)CC2)cc1-c1nc2c(CC)n(Cc3ccccn3)nc2c(=O)[nH]1
active: [5] 50 µM
inactive: all other assays above

CCN(CC)C(=S)SSC(=S)N(CC)CC
inactive: all assays above

CCCCCCCCCCCCCCCCOS(=O)(=O)O
not listed: [1] | [2] | [3]
inactive: all other assays above

CC1(C)C(=O)N(Cl)C(=O)N1Cl
not listed: [1] | [2] | [3]
inactive: all other assays above

COS(C)(=O)=O
not listed: [1] | [2] | [3]
inactive: all other assays above

NC(=O)N1c2ccccc2C=Cc2ccccc21
inactive: [4] | [5] | [7] | [8] | [9] | [10]

CCCCOC(=O)c1ccccc1
not listed: [1] | [2] | [3]
inactive: all other assays above

NNC(=O)c1ccncc1
not listed: [1] | [2] | [3]
inactive: all other assays above

COCc1nnc(-c2ccc[n+]([O-])c2)n1-c1c(Cl)c(Cl)cc2[nH]c(=O)c(=O)[nH]c12
not listed: [1] | [2] | [3]
inactive: all other assays above

OC[C@H]1O[C@@H]2O[C@H]3[C@H](O)[C@@H](O)[C@@H](O[C@H]4[C@H](O)[C@@H](O)[C@@H](O[C@H]5[C@H](O)[C@@H](O)[C@@H](O[C@H]6[C@H](O)[C@@H](O)[C@@H](O[C@H]7[C@H](O)[C@@H](O)[C@@H](O[C@H]1[C@H](O)[C@H]2O)O[C@@H]7CO)O[C@@H]6CO)O[C@@H]5CO)O[C@@H]4CO)O[C@@H]3CO
not listed: [1] | [2] | [3]
inactive: all other assays above

CCCCCCCCCC
not listed: [1] | [2] | [3]
inactive: all other assays above

NC(=O)NN=Cc1ccc([N+](=O)[O-])o1
inactive: [4] | [7] | [8] | [9] | [10]
active: [5] 50 µM | [6] 0.0722 µM

c1ccc2cc3ccccc3cc2c1
not listed: [1] | [2] | [3]
inactive: all other assays above

OC(Cn1cncn1)(Cn1cncn1)c1ccc(F)cc1F
not listed: [1] | [2] | [3]
inactive: all other assays above

CCCCCCOC(=O)CC(CC(=O)OCCCCCC)(OC(=O)CCC)C(=O)OCCCCCC
not listed: [1] | [2] | [3]
inactive: all other assays above

Cn1cc[nH]c1=S
not listed: [1] | [2] | [3]
inactive: all other assays above

OCCOCCOCCO
not listed: [1] | [2] | [3]
inactive: all other assays above

Cc1nccn1-c1ccc(Sc2cccc(C3(C(N)=O)CCOCC3)c2)cc1
active: [5] 9.48 µM | [7] 12.3 µM | [9] 8.97 µM | [10] 9.6 µM
inactive: [4] | [6] | [8]

c1ccc(C(O[C@@H]2CCCN(CCc3ccc4c(c3)OCO4)C2)c2ccccc2)cc1
inactive: [6]
active: [4] 50 µM | [5] 79.9 µM | [7] 77.7 µM | [8] 50 µM | [9] 69.7 µM | [10] 70 µM

OCC(CO)(CO)CO
inactive: [4] | [5] | [7] | [9] | [10]

CCCCN1C(=O)[C@@H]([C@H](O)C2CCCCC2)NC(=O)C12CCN(Cc1ccc(Oc3ccc(C(=O)O)cc3)cc1)CC2
active: [5] 1.32 µM | [8] 50 µM | [9] 2.04 µM | [10] 3.54 µM
inactive: [4] | [7]

CCOC(N)=O
not listed: [1] | [2] | [3]
inactive: all other assays above

NC(=O)N(O)[C@@H]1COc2cc(OCc3ccccc3)ccc21
not listed: [1] | [2] | [3]
inactive: all other assays above

O=C(O)c1cccc(C(=O)O)c1
not listed: [1] | [2] | [3]
inactive: all other assays above

CCCCCOC(C)=O
not listed: [1] | [2] | [3]
inactive: all other assays above

OC(CCl)CCl
not listed: [1] | [2] | [3]
inactive: all other assays above

NC(N)=O
not listed: [1] | [2] | [3]
inactive: all other assays above

C=CN1CCCC1=O
not listed: [1] | [2] | [3]
inactive: all other assays above

CC(C)CCCCCCOC(=O)C1CCCCC1C(=O)OCCCCCCC(C)C (stereo not drawn)
not listed: [1] | [2] | [3]
inactive: all other assays above

OCc1ccccc1
not listed: [1] | [2] | [3]
inactive: all other assays above

CCc1cccc(CC)c1N
not listed: [1] | [2] | [3]
inactive: all other assays above

COc1cc(C(C)C)c2c(c1)S(=O)(=O)N(COc1cc(=O)n3cccc(OCCN4CCCCC4)c3n1)C2=O
inactive: [4] | [7]
active: [5] 20.7 µM | [8] 19.4 µM | [9] 19.4 µM | [10] 23 µM

OC[C@H]1O[C@@](CO)(O[C@H]2O[C@H](CO)[C@@H](O)[C@H](O)[C@H]2O)[C@@H](O)[C@@H]1O
not listed: [1] | [2] | [3]
inactive: all other assays above

Cc1ccc(S(=O)(=O)NC(=O)NN2CCCCCC2)cc1
not listed: [1] | [2] | [3]
inactive: all other assays above

CCCc1ccccc1
inactive: [4] | [5] | [7] | [8] | [9] | [10]

O=C1CN(N=Cc2ccc([N+](=O)[O-])o2)C(=O)N1
inactive: [4] | [5] | [6] | [8] | [9]
active: [7] 81.5 µM | [10] 73 µM

CCc1ccc(O)c(C(C)(C)C)c1
inactive: [4] | [5] | [7] | [8] | [9] | [10]

— PubChem BioAssay (EPA / NIEHS)
